Source: PubChem (National Center for Advancing Translational Sciences (NCATS))
In the library only some 19% were active in any assay of this set; here they are far more common.
ELG1 repair inh: blocks ELG1-dependent DNA repair in HEK293T cells. HEK293T ELG1-luciferase reporter, luminescence, 16 h; DNA damage induced by 5-fluorouridine. Potency, µM (highest dose often 46.1 µM), hits mostly inhibitors. 330,000 tested, 2.3% active. AID 504467; further: nearly all actives have a fitted effect of over 55% in size
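Overnight (16 hr) co-exposure of 2,000 cells/well to 5-fluorouridine and compound at 37 °C preceded detection. Luciferase was quantified via ONE-Glo luminescence; loss of signal denotes inhibition.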
DT40 TDP1 no CPT: qHTS for Inhibitors of human tyrosyl-DNA phosphodiesterase 1 (TDP1): qHTS in cells in absence of CPT; DT40 Tdp1-/- hTDP1 cells, no CPT, ATP luminescence, 48 h; 420,000 tested, 15% active; Potency, µM (doses to about 46.2 µM), actives largely listed as inhibitors; further: nearly all actives have a fitted effect of over 55% in size
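Readout: luminescence from CellTiter-Glo after 30 min in the dark at RT. Cells: DT40 Tdp1-/- with stable hTDP1, 400/well. Exposure: compounds alone, ≥48 hr, 37 °C.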
IL1B secr inh: inflammasome signaling inhibition, IL-1 beta readout; THP-1 LPS/ATP IL-1B secretion, AlphaLISA, 16 h; stronger effect = lower value; activity change, % at 57.5 µM; 360,000 tested, 4.7% active; in the data active means activity change below about -50%; inconclusive means mostly about -30% to -49%
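THP-1 cells pretreated 1 hr with compounds (up to 57.5 uM final), then stimulated with LPS (250 ng/mL final) plus ATP (1.25 mM final); secreted IL-1B measured by AlphaLISA after 16 hr, decreased signal indicating inhibition.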
TDP1 cell CPT: growth inhibition of DT40 Tdp1-/-;hTDP1 cells with camptothecin (screen for TDP1 inhibitors) | 420,000 tested, 12% active | chicken DT40 Tdp1-/-;hTDP1 cells + 20 nM CPT, ATP luminescence, 48 h | Potency, µM (top dose mostly 46.2 µM), usual class: inhibitors; further: nearly all actives have a fitted effect of over 55% in size
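Chicken DT40 Tdp1-/- cells complemented with human TDP1, 400 cells/well, exposed to compounds plus 20 nM camptothecin for at least 48 h at 37 C; viability read as ATP content by CellTiter-Glo luminescence.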
HT1080-NT tox: kills 2HG-producing HT-1080-NT fibrosarcoma cells | HT-1080-NT fibrosarcoma viability, CellTiter-Glo ATP luminescence, 48 h | Potency, µM (titrated, usually from 46.1 µM), actives largely listed as cytotoxic | 360,000 tested, 1.6% active | AID 686970;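 further: NT is the 2HG producing partner of a matched IDH1 knockdown line; nearly all actives have a fitted effect of over 55% in size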
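Luminescent CellTiter-Glo readout after 48 hours of compound exposure at 37 degrees C defined viability of HT-1080-NT cells. Activity was normalized to DMSO wells and cell-free media wells; concentration-response curves were fitted and assigned curve classes.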
HT1080 IDH1KD tx: HT-1080 IDH1 knockdown cell toxicity (counter line). HT-1080 IDH1 knockdown viability, ATP luminescence, 48 h. Potency, µM (highest dose often 46.1 µM), hits mostly cytotoxic. 360,000 tested, 2% active
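HT-1080-IDH1KD cells (IDH1 knocked down), 750/well in RPMI with 5% FBS, treated with compound 48 h at 37 degrees C. Viability by CellTiter-Glo luminescence, normalised to DMSO and no-cell wells; concentration-response curves classed.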
Numbers stand for hits; n = inactive; u = inconclusive; x = no result given. Unless noted, the call rests on the fitted dose curve; in most records, active means well fitted curve in the direction sought with a large enough effect; inconclusive means small, poorly fitted or top-dose-only effect, or another doubt; inactive means no such curve, though single readings can be large; an effect the other way counts as inactive or inconclusive.

SMILES	ELG1 repair inh	DT40 TDP1 no CPT	IL1B secr inh	TDP1 cell CPT	HT1080-NT tox	HT1080 IDH1KD tx
CC1CCCCN1C(=O)COC(=O)c1ccc(S(C)(=O)=O)c([N+](=O)[O-])c1 (stereo not drawn)	x	3.2µM	x	2.2µM	x	x
Cc1ccc(-c2nn(-c3ccccc3)c3c2cnc2ccccc23)cc1C	x	n	x	n	x	x
Cc1nc2nc[nH]n2c(=O)c1CCC(=O)Nc1ccc(F)cc1	x	n	x	n	x	x
CCOc1ccc(S(=O)(=O)NCCC(=O)NCc2ccc(OC)c(OC)c2)cc1	n	n	n	n	n	n
CCn1nc(NC(=O)c2ccco2)c2cc3cc(C)ccc3nc21	n	u	-50	u	n	n
CNC(=S)N1CCN(S(=O)(=O)c2ccc3ccccc3c2)CC1	n	n	n	n	n	n
CCNC(=O)C1CCCN1C(=O)C(CCCN=C(N)N)NC(=O)C(CC(C)C)NC(=O)C(Cc1cn(Cc2ccccc2)cn1)NC(=O)C(Cc1ccc(O)cc1)NC(=O)C(CO)NC(=O)C(Cc1c[nH]c2ccccc12)NC(=O)C(Cc1cnc[nH]1)NC(=O)C1CCC(=O)N1 (stereo not drawn)	n	n	n	n	n	n
COc1ccc2c(C=O)c[nH]c2c1	n	n	n	n	n	n
O=C(Cn1cc(C(=O)c2ccco2)c2ccccc21)Nc1ccccc1C(F)(F)F	x	n	x	n	x	x
CN(C)CCNC(=O)C(=O)Nc1ccc2c(c1)N(S(=O)(=O)c1cccs1)CCC2	u	7.3µM	n	16µM	n	u
COCCNC(=O)c1ccc2c(=O)n(CCc3ccccc3)c(SCC(=O)CC(=O)OC)nc2c1	x	21µM	x	u	x	x
O=C(/C=C/c1ccc(Cl)cc1Cl)c1nc2ccccc2[nH]1	n	u	n	12µM	u	u
CC1CC(=O)Nc2ccccc2S1(=O)=O (stereo not drawn)	x	u	n	n	n	n
O=C1C(=O)N(c2nccs2)C(c2ccccc2)/C1=C(\O)c1ccc2c(c1)OCCO2 (stereo not drawn)	n	x	x	x	x	x
COC(=O)CN1C(=O)CSc2ccc(S(=O)(=O)Nc3ccccc3)cc21	x	n	x	n	x	x
O=C(CSc1nnc(-c2ccccn2)n1Cc1ccco1)c1ccc(-c2ccccc2)cc1	n	u	n	29.1µM	n	n
NC(c1csc(NC(=O)c2cccc(OC(F)(F)F)c2)n1)c1ccccc1Cl (stereo not drawn)	x	5.8µM	n	4.11µM	23.1µM	u
Cc1cccc(CNC(=O)c2oc3c(c2C)-c2nn(Cc4ccccc4Cl)cc2CC3)c1	x	21µM	x	u	x	x
COc1cccc(-c2cnc(C(O)c3ccc(F)c(C)c3)[nH]2)c1 (stereo not drawn)	x	u	n	u	n	n
CC1CCCN(CC(=O)Nc2ccc(S(=O)(=O)N3C(C)CCCC3C)cc2)C1 (stereo not drawn)	x	16µM	n	u	n	n
Cc1cc(OCCCn2ccnc2)ccc1C(C)C	n	20.6µM	n	u	n	n
CN(C)C1(CNC(=O)COc2ccc([N+](=O)[O-])cc2)CCCCC1	x	n	x	n	x	x
COc1ccc(-c2nc(SCC(=O)NCc3nc4ccccc4n3C)n3[nH]c(=O)cc3n2)cc1	x	n	x	n	x	x
COc1ccc(C(=O)NCCS(=O)(=O)N(C)Cc2ccccc2)cc1	n	u	n	n	n	n
O=C1NC[C@H](c2ccccc2)OC(=O)[C@@H](Cc2ccc(F)cc2)CC/C=C/C[C@H]1CC(=O)N(CCO)Cc1ccccc1	5.2µM	12µM	n	13µM	23µM	x
SMILES	ELG1 repair inh	DT40 TDP1 no CPT	IL1B secr inh	TDP1 cell CPT	HT1080-NT tox	HT1080 IDH1KD tx
CCNC(=S)/N=C(/Nc1ccccc1)Nc1nc(C)cc(C)n1	u	u	x	u	n	n
O=C1/C(=C\c2cccnc2)CCc2ccccc21	u	18µM	-111	13µM	u	u
COc1cccc(/C=N/NC(=O)CSc2cccc3cccnc23)c1	n	12µM	n	u	n	n
Fc1ccc(-c2nc3ccc(Br)cn3c2Cc2ccccc2)cc1	x	u	n	u	n	n
CN1C(=O)/C(=C\c2cc(N=Nc3ccccc3)ccc2O)SC1=S	n	23µM	n	21µM	n	n
CCCCc1cc(=O)oc2cc(C)cc(OCC(=O)Nc3ccccn3)c12	u	n	n	n	n	n
